# Whole data set: some 33,000 sequences, median “E-score (-0.5 to 0.5)” near -0.0014, cut for the highest 2% near 0.25. For the sample, the highest values were picked, then their nearest neighbours and some sequences at random.
# Biological target: T1, Cad1 (UniProt P24813)
# T1 sequence: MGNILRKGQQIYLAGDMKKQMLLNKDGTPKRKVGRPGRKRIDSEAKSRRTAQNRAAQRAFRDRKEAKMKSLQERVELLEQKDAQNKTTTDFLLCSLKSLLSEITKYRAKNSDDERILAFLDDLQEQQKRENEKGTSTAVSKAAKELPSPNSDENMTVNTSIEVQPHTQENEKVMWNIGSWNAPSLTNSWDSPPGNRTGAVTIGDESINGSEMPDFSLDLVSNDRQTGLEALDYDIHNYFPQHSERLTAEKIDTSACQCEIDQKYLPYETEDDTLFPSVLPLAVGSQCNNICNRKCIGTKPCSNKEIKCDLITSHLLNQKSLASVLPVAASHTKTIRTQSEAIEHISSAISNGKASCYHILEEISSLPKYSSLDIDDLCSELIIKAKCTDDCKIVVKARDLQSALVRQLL
# Test: PBM E-score (8-mer binding enrichment) (E-score (-0.5 to 0.5)); higher = stronger / more preferred TF binding
# Details: protein concentration: 100 nM; construct: GST-full length
# Outline: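 Detection of bound protein used fluorescent anti-GST, with scans normalised by masliner. The proteins were GST-tagged yeast transcription factors applied at about 100-200 nM to universal all-10-mer Agilent arrays made double-stranded by primer extension. Each ungapped eight-base word, pooled with its reverse complement, was scored with an E-score from the Universal PBM Analysis Suite.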
row,Sequence,PBM E-score
1,CTCTAGTC,-0.388
2,GCGGGCCC,-0.157
3,AACGGATA,0.252
4,AAAGGACA,-0.0819
5,ACGAAAAC,0.259
6,CACCTAAA,0.0285
7,AAGCACAC,-0.0239
8,AATTTGGG,0.0286
9,AGAGCGAG,-0.0569
10,GATTGTCA,0.117
11,CCTGATCG,-0.0975
12,ATATTTGC,0.306
13,CGGCGCGA,0.203
14,ATGCCTTC,-0.162
15,GATCGCGA,0.132
16,AGGTCCGG,0.0244
17,TTCCGGAA,0.316
18,ATATAATC,0.0826
19,AAGTCCTG,-0.138
20,CATTACTA,0.25
21,AAATAGTT,0.129
22,CATATATA,0.164

row,Sequence,PBM E-score
1,GATAGACA,-0.0074
2,AAACCGCG,0.271
3,CTGTAATA,0.143
4,CGTTGAAG,-0.178
5,TGTTGCAA,0.228
6,TCCAAGAA,-0.0134
7,ACGAAATA,0.201
8,ACTTAGTG,-0.142
9,GCATAGAA,0.0802
10,CTAAGCTA,0.135
11,CCTAGTGA,-0.171
12,AGGGTTAG,-0.153
13,ACGCGCGG,0.136
14,ACTACTAC,0.0727
15,GGAGCAAC,-0.0625
16,GTGATTAA,0.228
17,AAATCGAA,-0.156
18,CACAGTAA,0.291
19,ATATAATA,0.261
20,CAGCCATG,-0.077
21,CGCTGTAG,-0.0927
22,AATTTTCC,0.26

row,Sequence,PBM E-score
1,AAATTACT,0.314
2,ATTACCAA,0.292
3,CACAAATG,-0.0179
4,ATTTAATG,0.213
5,CTTATTCA,0.17
6,GGCGCTAC,-0.214
7,ATATTATA,0.164
8,GATATACA,0.0899
9,GCCTCAGC,-0.0857
10,ACTATAGG,-0.161
11,GGTTAGTA,0.219
12,CCATCATA,-0.27
13,ACGTGGAG,-0.0145
14,ATTATCAA,0.297
15,CGCGAAGC,0.219
16,CTATCAAA,0.0734
17,GTCCGGAC,0.319
18,AGGCTGTA,-0.0168
19,GAATATAA,0.0963
20,CATGCATG,0.252
21,AATTATAT,0.29
22,GTTCGAAA,0.241

row,Sequence,PBM E-score
1,CAACGAAA,0.162
2,GGAGCACC,-0.0566
3,CAAATATA,-0.0118
4,CGTTAGCC,0.0683
5,GGCATGCC,0.00621
6,GATTTCGA,-0.0223
7,ACTTATTA,0.192
8,ATTATAAA,0.276
9,ACACGCGA,0.143
10,GAGGTCGA,-0.153
11,TCTTACCA,-0.131
12,AATAATAA,0.305
13,AATATAAG,0.297
14,GCAAAAGA,-0.0108
15,ATAATTAC,0.295
16,AGAATCGA,0.0389
17,CGCGCGTA,0.152
18,ACACGCGG,0.0311
19,GAGAACTA,0.103
20,GGAAATCA,0.0778
21,TCGCGAGA,0.165
22,ACTTATAC,0.154

row,Sequence,PBM E-score
1,GACTACGA,-0.0382
2,CTTACATC,-0.00465
3,TGTGTTAA,0.19
4,CTCGTAAC,0.112
5,GGTCGCGA,0.273
6,ATTTCCGC,0.123
7,CTTGTACA,-0.0604
8,CCGCTTAC,0.184
9,ACTAATCC,0.242
10,GGCTTAAC,0.0615
11,AACCAAGC,0.03
12,AAATCGTG,0.263
13,GAGGCTTA,-0.0175
14,ACGAATAC,0.132
15,GTTGTACA,0.286
16,ATCGATGA,0.13
17,CCCTAAAA,-0.228
18,CGTGCCAC,-0.091
19,AATCCCAG,0.0625
20,GTAATTTA,0.267
21,GAACTTCA,0.066

# Reference: the supplement of paper PMC3334620
